Giardia kill = Giardia lamblia killing. Giardia lamblia trophozoite viability. activity change, % at 7.66 µM, hits read low. hit rate 0.15% among 340,000. AID 540267; in the data active = activity change below about -80%; inconclusive = between about -30% and that limit;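 also: parasites exposed to compound for two days anaerobically before the ATP read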
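Anaerobic 48 hrs incubation at 37 deg C of 100 trophozoites/well with test compounds; ATPLite 1-Step luminescence, 15-30 min RT, reports cellular ATP as viability.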
IL1B secr inh = inflammasome signaling inhibition, IL-1 beta readout. THP-1 LPS/ATP IL-1B secretion, AlphaLISA, 16 h; hits give low values. activity change, % at 57.5 µM. hit rate 4.7% among 360,000; in the data active = activity change below about -50%; inconclusive = mostly about -30% to -49%
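THP-1 cells pretreated 1 hr with compounds (up to 57.5 uM final), then stimulated with LPS (250 ng/mL final) plus ATP (1.25 mM final); secreted IL-1B measured by AlphaLISA after 16 hr, decreased signal indicating inhibition.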
TDP1 block = blocks human tyrosyl-DNA phosphodiesterase 1 | recombinant TDP1, AlphaScreen DNA substrate cleavage | Potency, µM (doses to about 130 µM), inactives show at the highest dose activity change, negative = inhibition, most hits filed as inhibitors | Q9NUW8 | hit rate 0.28% among 350,000; also: potency is read from the fitted curve at half-maximal effect; nearly all actives have a fitted effect of over 40% in size
Target sequence (Q9NUW8 whole entry, looked up): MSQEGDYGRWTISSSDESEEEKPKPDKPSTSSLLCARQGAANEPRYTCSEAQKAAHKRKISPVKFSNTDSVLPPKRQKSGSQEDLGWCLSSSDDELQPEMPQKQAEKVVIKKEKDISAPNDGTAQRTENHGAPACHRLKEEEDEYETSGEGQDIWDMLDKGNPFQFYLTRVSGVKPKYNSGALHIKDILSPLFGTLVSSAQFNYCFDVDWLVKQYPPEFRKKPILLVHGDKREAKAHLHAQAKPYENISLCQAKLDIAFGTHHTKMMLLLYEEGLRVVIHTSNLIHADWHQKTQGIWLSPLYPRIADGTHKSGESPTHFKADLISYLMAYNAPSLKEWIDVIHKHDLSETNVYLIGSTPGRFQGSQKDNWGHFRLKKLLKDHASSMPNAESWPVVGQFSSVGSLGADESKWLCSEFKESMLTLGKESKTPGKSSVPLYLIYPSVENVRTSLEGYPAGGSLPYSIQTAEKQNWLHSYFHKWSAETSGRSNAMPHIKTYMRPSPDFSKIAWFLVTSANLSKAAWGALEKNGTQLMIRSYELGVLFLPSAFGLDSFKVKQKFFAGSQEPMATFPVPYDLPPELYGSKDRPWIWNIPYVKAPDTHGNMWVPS
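Steps: enzyme plus compound, 15 min RT; add biotin/phosphotyrosine-FITC oligonucleotide (15 nM final), react 5 min; add donor/acceptor beads (10 ug/ml final), 10 min; read AlphaScreen. Tdp1 at 1 nM final.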
TDP1 cell noCPT = qHTS for Inhibitors of human tyrosyl-DNA phosphodiesterase 1 (TDP1): qHTS in cells in absence of CPT. hit rate 15% among 420,000. DT40 Tdp1-/- hTDP1 cells, no CPT, ATP luminescence, 48 h. Potency, µM (titrated, usually from 46.2 µM), for inactives: top-dose activity change, negative = growth inhibition, most hits filed as inhibitors; also: potency is read from the fitted curve at half-maximal effect; nearly all actives have a fitted effect of over 55% in size
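A cellular qHTS used chicken DT40 cells lacking endogenous Tdp1 but carrying stably transfected human TDP1. Compounds were applied without camptothecin, and cell growth kinetics were judged by ATP-dependent luminescence after ≥48 hr.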
DT40 TDP1 CPT = growth inhibition of DT40 Tdp1-/-;hTDP1 cells with camptothecin (screen for TDP1 inhibitors) | hit rate 12% among 420,000 | AID 686979 | chicken DT40 Tdp1-/-;hTDP1 cells + 20 nM CPT, ATP luminescence, 48 h | Potency, µM (top dose mostly 46.2 µM), for the others: top-dose activity change, negative = growth inhibition, usual class: inhibitors; also: potency is read from the fitted curve at half-maximal effect; nearly all actives have a fitted effect of over 55% in size
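Cell growth measured by CellTiter-Glo luminescence after a minimum 48 h, 37 C compound exposure with 20 nM CPT in Tdp1-knockout DT40 cells stably expressing hTDP1, seeded 400/well; qHTS titration format.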
ELG1 DNA repair = ELG1-dependent DNA repair inhibition; AID 504467; Potency, µM (doses to about 46.1 µM), inactives show top-dose activity change, negative = inhibition, hits mostly inhibitors; hit rate 2.3% among 330,000; HEK293T ELG1-luciferase reporter, luminescence, 16 h; DNA damage induced by 5-fluorouridine; also: potency is read from the fitted curve at half-maximal effect; nearly all actives have a fitted effect of over 55% in size
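Overnight (16 hr) co-exposure of 2,000 cells/well to 5-fluorouridine and compound at 37 °C preceded detection. Luciferase was quantified via ONE-Glo luminescence; loss of signal denotes inhibition.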
Numbers without * were called inactive; ? = inconclusive; . = not tested or not shown; [ ] = another dose, or the depositor's remark. Shown are actives, neighbours in structure and some others; about 19% of the full set was active somewhere. Unless noted, calls follow the shape of the dose curve; as a rule, active = well fitted curve in the direction sought with a large enough effect; inconclusive = small, poorly fitted or top-dose-only effect, or another doubt; inactive = no such curve, though single readings can be large; an effect the other way counts as inactive or inconclusive. % is scaled to controls: 0 for no effect and ±100 for the full control effect.

SMILES | Giardia kill | IL1B secr inh | TDP1 block | TDP1 cell noCPT | DT40 TDP1 CPT | ELG1 DNA repair
COc1ccc(CCN(C)C2CCCN(C(=O)Cn3cnnn3)C2)cc1OC (configuration not stated) | 2.2 | 0.0 | 4.7% | -3.3% | -12.1% | 15.8%
CCCCC(O)c1ccccc1 (configuration not stated) | . | . | . | -12.3% | 3.7% | .
CCOc1ccc(CCNC(=O)c2ccc3nc(N4CCOCC4)sc3c2)cc1OCC | 11.4 | 23.1 | -1.3% | ? | ? | 23.1µM*
COc1ccc(C(=O)NCC(c2cccnc2)N2CCN(c3ccccc3)CC2)cc1 (configuration not stated) | . | . | 0.0% | 16.4µM* | ? | .
FC(F)(F)c1ccc(/C=N/NC(=S)NC2CCCCC2)cc1 | -18.0 | 1.9 | 8.3% | 5.8µM* | ? | -18.5%
C[C@H](CO)N1C[C@H](C)[C@@H](CN(C)Cc2ccc(-c3ccccc3)cc2)Oc2c(NS(=O)(=O)c3ccccc3)cccc2C1=O | -16.6 | ? | 3.4% | 18.4µM* | 20.6µM* | -2.2%
Cc1cccc(N2CC(c3nc4ccc(C)cc4[nH]3)CC2=O)c1 (configuration not stated) | . | . | 10.1% | ? | -6.1% | .
N#Cc1ccc(CN2CCN(C(=O)CC(NC(=O)c3ccccc3)c3ccccc3)CC2)cc1 (configuration not stated) | 12.8 | 5.7 | . | ? | ? | 11.5%
C/C(=N\NC(=O)CCCNc1ccc(C)cc1)c1ccccn1 | 4.8 | 11.6 | 7.6% | 5.17µM* | 5.8µM* | -0.2%
COc1cc(C(=O)N2CCCN(c3nc4cc(C)ccc4cc3C#N)CC2)cc(OC)c1OC | -4.1 | 36.3 | 0.0% | ? | 20.6µM* | ?
CN(CC(=O)Nc1ccc(Cl)c(S(=O)(=O)N(C)C)c1)Cc1ccccc1 | 16.4 | -28.8 | 3.0% | ? | ? | ?
C=C(C)Cn1c(CCCNC(=O)CCC)nc2ccccc21 | -22.7 | 8.4 | 3.3% | 14.6µM* | 13µM* | 1.0%
Nc1cccc(C(=O)Nc2ccc(N)cc2Cl)c1 | 0.1 | -16.3 | 4.7% | 0.5% | -5.7% | ?
CC(C)CC(c1nnnn1Cc1ccco1)N1CCN(c2cccc(Cl)c2)CC1 (configuration not stated) | 0.1 | -21.0 | -4.1% | 16.4µM* | ? | ?
O=C1C(=O)N(O)C2CCCCC2N1O (configuration not stated) | -2.0 | -0.5 | 0.0% | 4.2% | 0.5% | 7.3%
COc1ccc(COC(=O)C2=C(C)NC(=O)NC2c2ccccc2OC(C)C)cc1 (configuration not stated) | -6.6 | -9.8 | . | 18.4µM* | -28.7% | -14.1%
COCCOC(=O)N1CCCCC1c1cc(C(=O)NCc2ccc(Cl)c(Cl)c2)no1 (configuration not stated) | . | -15.1 | . | ? | 14.6µM* | .
O=C(N[C@@H]1C/C=C\C[C@H](CC(=O)N(CCO)Cc2ccccc2)C(=O)N[C@@H](Cc2ccccc2)COC1=O)OCC1c2ccccc2-c2ccccc21 | -20.0 | 16.7 | -0.2% | 16.4µM* | 16.4µM* | 0.6%
CC(C(=O)N1CCc2ccccc21)N1CCN(S(=O)(=O)c2cccc(C(F)(F)F)c2)CC1 (configuration not stated) | 6.7 | -6.1 | -0.1% | 13µM* | ? | -4.0%
CCN1C(=O)[C@@H]2[C@@H](c3ccc(-c4ccc5c(c4)OCO5)c(OC)c3)N3CCC[C@@]3(C(=O)OC)[C@@H]2C1=O | 12.2 | 3.1 | -4.5% | ? | -9.7% | -8.2%
COc1ccc2c(c1)O[C@@H](c1cccc(C(F)(F)F)c1)[C@H](OC(=O)N[C@H](C)C1CCCCC1)C2=O | . | . | 5.0% | . | . | .
O=C(NC(c1ccc(Cl)cc1)c1ccsc1)C1CCN(CCOc2ccc(Cl)cc2)CC1 (configuration not stated) | . | -67.9* | . | ? | ? | .
COc1ccc(Cc2c(C3CCCCC3)nc3ccc(Cl)cn23)c(C)c1 | . | 0.0 | . | ? | -28.8% | .
CCN1C(=O)[C@H]2[C@H]3[C@H](O)[C@H](O)C/C(=N/O[C@@H](C)c4cn([C@H](CO)Cc5ccccc5)nn4)[C@@H]3CC[C@@H]2C1=O | . | . | 6.9%[21 µM] | . | . | .
COc1ccc(N(C)C(=O)c2nc(-c3cccc(F)c3)n3c2CCCCC3)c(OC)c1 | . | . | 7.7% | ? | ? | .
SMILES | Giardia kill | IL1B secr inh | TDP1 block | TDP1 cell noCPT | DT40 TDP1 CPT | ELG1 DNA repair
Cc1cc(C(=O)OC(C)C(=O)Nc2nc(-c3ccccc3)cs2)c(C)o1 (configuration not stated) | -13.2 | 9.8 | 5.4% | -15.3% | -2.7% | -13.1%
O=S1(=O)CCN(C2CCCCCCC2)CC1 | . | 14.8 | . | 3.4% | -2.0% | .
NC1=NC(=O)/C(=C\c2cccnc2)S1 | 0.1 | -11.2 | 5.3% | -23.8% | ? | ?
Cc1[nH]nc(N=CC2=C(O)CC(C)(C)CC2=O)c1-c1ccc(Cl)cc1 | 3.5 | -7.3 | 4.6% | 11.6µM* | 11.6µM* | 10.3%
CCCS(=O)(=O)NC(=O)C1(C)CCN(C(=O)c2ccccc2F)C1 (configuration not stated) | . | 14.0 | . | -10.7% | -19.5% | .
Cc1[nH]c2ccccc2c1/C=N/NC(=O)c1cc(-c2ccccc2)n[nH]1 | -5.5 | ? | 6.8% | 18.4µM* | ? | 20.6µM*
CSc1ccccc1NC(=O)c1noc(C)c1[N+](=O)[O-] | -9.3 | -3.0 | 5.4% | -24.0% | -20.0% | 10.7%
COc1ccc(C)c2sc(N(Cc3cccnc3)C(=O)COc3ccccc3)nc12 | . | . | 7.8% | ? | ? | .
CCOc1ccc(C(=O)Nc2cccc(NC(=O)c3ccc(C(C)(C)C)cc3)c2)cc1Br | . | . | 1.0%[2.28 µM] | 5.8µM* | ? | .
CCOC(=O)C1CCN(S(=O)(=O)CCNC(=O)c2cccc(OC)c2)CC1 | 14.5 | 11.4 | . | 5.9% | 4.3% | -12.6%
N=C1/C(=C\c2ccc(Br)o2)C(=O)N=C2SC(CC(=O)N3CCCCC3)=NN12 | -5.2 | -9.9 | -11.5% | 7.31µM* | 6.51µM* | 8.4%
O=C(CCc1ccc(S(=O)(=O)NCCc2ccccc2)cc1)Nc1ccc2c(c1)OCCO2 | 3.0 | 28.9 | 3.0% | ? | -15.9% | 13µM*
C/C(=N\N(c1ccccc1)c1ccccc1)c1ccc(O)cc1 | -4.4 | -63.2* | 10.8% | -11.0% | 4.7% | 1.6%
CCCC1=[N+](CC(=O)c2ccccc2)CCn2c(C)ccc21 | -3.0 | ? | 5.9% | 2.06µM* | 2.91µM* | 0.4%
COC(=O)c1cc2occc2n1Cc1nc(-c2cccc(Br)c2)oc1C | . | . | 4.9% | -9.7% | -1.1% | .
COc1ccccc1C1CC(c2cccs2)=NN1C(=O)CCC(=O)O (configuration not stated) | 0.2 | 34.3 | . | -5.4% | -28.7% | -2.1%
O=C(O)c1ccc(N/N=C/c2ccc(-c3cc(Cl)ccc3Cl)o2)cc1 | ? | ? | 70.8µM* | ? | 25.9µM* | ?
CCCc1cnc2c(c1SCc1cccc(F)c1)c(=O)n(C)c(=O)n2C | . | . | 0.0% | ? | ? | .

Source: PubChem BioAssay (National Center for Advancing Translational Sciences (NCATS))
